From PubChem BioAssay (NCATS)
Results filed as inconclusive are left out. Activity calls are given as the source filed them. The call rests on the fitted dose curve; in most records, active means well fitted curve in the direction sought with a large enough effect; inconclusive means small, poorly fitted or top-dose-only effect, or another doubt; inactive means no such curve, though single readings can be large; an effect the other way counts as inactive or inconclusive.

Key:
HEK293 = assay: Cytotoxic Profiling of Annotated Libraries Using Quantitative High-Throughput Screening (AID 1296008); conditions: Five cell lines viability, CellTiter-Glo ATP luminescence, 48-72 h; max response: active compounds read low; further: nearly all actives have a fitted effect of over 60% in size; further: potency means the concentration at half of the fitted maximal effect; on max response: on the % scale 0 is the no-effect control and ±100 the full control effect
In short: (§1)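 Cells exposed to compounds for 48 or 72 hr at 37 degrees Celsius. Viability read as ATP-coupled luminescence with CellTiter-Glo after 10 min at room temperature.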

KB-3-1 = assay: as above; conditions: Five cell lines viability, CellTiter-Glo ATP luminescence, 48-72 h; max response: active compounds read low
In short: as §1

C33A = assay: Primary qHTS to identify gynecologic anti-cancer compounds using libraries of approved drugs and bioactive compounds (AID 1345084); conditions: Gynecologic cancer cell panel viability, ATPlite luminescence, 48 h; series mostly up to 57.5 µM; further: nearly all actives have a fitted effect of over 55% in size; further: potency means the concentration at half of the fitted maximal effect
In short: (§2)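 ATP-based viability (ATPlite), 1,000 cells/well, 16 h pre-incubation, 48 h compound at 37 C, 5% CO2, 15 min RT before read.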

CAOV3 = assay: as above; conditions: Gynecologic cancer cell panel viability, ATPlite luminescence, 48 h; series mostly up to 57.5 µM
In short: as §2

CASKI = assay: as above; conditions: Gynecologic cancer cell panel viability, ATPlite luminescence, 48 h; series mostly up to 57.5 µM
In short: as §2

HEK293T [1] = assay: qHTS assay to identify novel small-molecules to repurpose for Merkel cell carcinoma treatment (AID 1296009); conditions: MCC and control cell lines, CellTiter-Glo viability, 72 h; at 44.8 µM (top of the series) unless noted; further: nearly all actives have a fitted effect of over 60% in size
In short: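 Cells were incubated with compound for 72 hr at 37 degree celsius before CellTiter-Glo addition. Luminescence was normalized with no-cell wells as full cytotoxicity and DMSO as baseline.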

Es-2 = assay: Primary qHTS to identify gynecologic anti-cancer compounds using libraries of approved drugs and bioactive compounds (AID 1345084); conditions: Gynecologic cancer cell panel viability, ATPlite luminescence, 48 h; series mostly up to 57.5 µM; further: nearly all actives have a fitted effect of over 55% in size; further: potency means the concentration at half of the fitted maximal effect
In short: as §2

HeLa = assay: as above; conditions: Gynecologic cancer cell panel viability, ATPlite luminescence, 48 h; series mostly up to 57.5 µM
In short: as §2

Hek293T [2] = assay: as above; conditions: Gynecologic cancer cell panel viability, ATPlite luminescence, 48 h, control line for the selectivity index; series mostly up to 57.5 µM
In short: as §2

JEG-3 = assay: as above; conditions: Gynecologic cancer cell panel viability, ATPlite luminescence, 48 h; series mostly up to 57.5 µM
In short: as §2

NIH3T3 = assay: Cytotoxic Profiling of Annotated Libraries Using Quantitative High-Throughput Screening (AID 1296008); conditions: Five cell lines viability, CellTiter-Glo ATP luminescence, 48-72 h; max response: active compounds read low; further: nearly all actives have a fitted effect of over 60% in size; further: potency means the concentration at half of the fitted maximal effect; on max response: on the % scale 0 is the no-effect control and ±100 the full control effect
In short: as §1

COc1ccc(Oc2cc(C)c(-c3csc(NC(=O)c4ccncc4)n3)c(C)c2)cc1
inactive: Potency (C33A) | Potency (CAOV3)
active: Potency (HEK293) 0.326 µM | Potency (KB-3-1) 0.146 µM | Potency (CASKI) 0.891 µM

CC1CCN(C(=O)CC#N)CC1N(C)c1ncnc2[nH]ccc12 (centres undefined)
inactive: outcome (HEK293) | outcome (KB-3-1) | outcome (HEK293T [1]) | Potency (C33A) | Potency (CAOV3) | Potency (CASKI) | Potency (Es-2) | Potency (HeLa) | Potency (Hek293T [2]) | Potency (JEG-3)

Cc1nc(Nc2n[nH]c3c2CN(C(=O)NC(CN(C)C)c2ccccc2)C3(C)C)c2sccc2n1 (centres undefined)
active: Potency (HEK293) 0.0146 µM | Potency (KB-3-1) 1.84 µM | Potency (NIH3T3) 8.2 µM | Potency (CAOV3) 1.41 µM | Potency (CASKI) 3.98 µM | Potency (Es-2) 7.94 µM | Potency (HeLa) 10 µM | Potency (Hek293T [2]) 7.94 µM

CC(=O)NCC(=O)N1C2CCC1c1cc(Nc3ncc(C(F)(F)F)c(NC4CCC4)n3)ccc12 (centres undefined)
active: Potency (HEK293) 2.59 µM | Potency (KB-3-1) 1.03 µM | Potency (NIH3T3) 1.3 µM | Potency (Es-2) 14.1 µM | Potency (Hek293T [2]) 3.98 µM
inactive: Potency (C33A) | Potency (JEG-3)

CO[C@H]1/C=C/[C@@](C)(O)/C=C/C(=O)O[C@H](C)[C@@H](C)CC/C=C/1C
inactive: max response (HEK293) -82.6% | max response (KB-3-1) -8.74%
active: Potency (NIH3T3) 3.21 µM | Potency (CASKI) 11.2 µM

Cc1cc(O)c(-c2ccc([C@@H](C)CN(C)C)cc2)c2c1[nH]c(=O)c1sccc12
active: Potency (HEK293) 0.0259 µM | Potency (KB-3-1) 0.0461 µM | Potency (NIH3T3) 0.231 µM | Potency (CASKI) 0.251 µM | Potency (Es-2) 0.282 µM | Potency (HeLa) 0.447 µM | Potency (Hek293T [2]) 0.158 µM

CO[C@@H](C)Cn1c(=O)n(C)c2cnc3ccc(-c4cncc(C(C)(C)O)c4)cc3c21
active: Potency (HEK293) 0.231 µM | Potency (KB-3-1) 0.651 µM | Potency (NIH3T3) 0.326 µM | Potency (CASKI) 5.01 µM | Potency (HeLa) 6.31 µM | Potency (Hek293T [2]) 0.562 µM | Potency (JEG-3) 31.6 µM

O=c1[nH]ccc2cc(OC3CCNCC3)ccc12
inactive: max response (HEK293) -16.8% | outcome (KB-3-1) | Potency (C33A) | Potency (CAOV3) | Potency (CASKI) | Potency (Es-2) | Potency (HeLa) | Potency (Hek293T [2]) | Potency (JEG-3)

Nc1nccn2c(C3CCC(C(=O)O)CC3)nc(-c3cc4cccc(Cl)c4[nH]3)c12 (centres undefined)
active: Potency (HEK293) 5.17 µM | Potency (KB-3-1) 1.84 µM | Potency (NIH3T3) 7.31 µM | Potency (Es-2) 28.2 µM

CCc1cccc(CC)c1NC(=O)c1nn(C)c2c1CCc1cnc(Nc3ccc(C(=O)NC4CCN(C)CC4)cc3OC(F)(F)F)nc1-2
active: Potency (HEK293) 1.78 µM | Potency (KB-3-1) 5.63 µM
inactive: Potency (C33A) | Potency (CAOV3) | Potency (CASKI) | Potency (Es-2) | Potency (HeLa) | Potency (Hek293T [2]) | Potency (JEG-3)

CC(C)(C)c1cc(Br)cc([C@H](CC(=O)O)NC(=O)CNC(=O)c2cc(O)cc(NC3=NCC(O)CN3)c2)c1 (some centres undefined)
inactive: max response (HEK293) -3.62% | max response (KB-3-1) 3.01% | Potency (C33A) | Potency (CAOV3) | Potency (CASKI) | Potency (Es-2) | Potency (HeLa) | Potency (Hek293T [2]) | Potency (JEG-3)

Oc1ccc(CNc2ccccc2F)c2cccnc12
active: Potency (HEK293) 18.4 µM | Potency (KB-3-1) 5.8 µM
inactive: Potency (JEG-3)

C=CC(=O)Nc1cccc(CN2C(=O)N(c3c(Cl)c(OC)cc(OC)c3Cl)Cc3cnc(NCCCCN(CC)CC)nc32)c1
inactive: Potency (Es-2) | Potency (Hek293T [2]) | Potency (JEG-3)
active: Potency (HEK293) 16.4 µM | Potency (KB-3-1) 18.4 µM

Cc1ccc(C(=O)N(CCCN)C(c2nc3cc(Cl)ccc3c(=O)n2Cc2ccccc2)C(C)C)cc1 (centres undefined)
active: Potency (HEK293) 0.0092 µM | Potency (KB-3-1) 0.0082 µM | Potency (CAOV3) 25.1 µM | Potency (CASKI) 25.1 µM

Cc1cnc(Nc2ccc(F)cc2Cl)nc1-c1c[nH]c(C(=O)NC(CO)c2cccc(Cl)c2)c1 (centres undefined)
active: Potency (HEK293) 5.8 µM
inactive: max response (KB-3-1) -9.44% | Potency (C33A) | Potency (CAOV3) | Potency (CASKI) | Potency (Es-2) | Potency (Hek293T [2]) | Potency (JEG-3)

COc1c(Nc2ncc(Cl)c(N[C@H]3[C@@H](C(N)=O)[C@@H]4C=C[C@H]3C4)n2)ccc2c1CC[C@@H](N1CCOCC1)CC2
inactive: Potency (C33A) | Potency (CASKI) | Potency (Es-2) | Potency (HeLa) | Potency (Hek293T [2]) | Potency (JEG-3)
active: Potency (HEK293) 3.66 µM | Potency (KB-3-1) 18.4 µM

CC(=O)NC1=NN(C(C)=O)C(C)(c2ccccc2)S1 (centres undefined)
active: Potency (HEK293) 4.11 µM | Potency (KB-3-1) 5.17 µM | Potency (HeLa) 14.1 µM

CC1(C)CCC[C@]2(C)[C@H]3CC(=O)O[C@]3(C)CC[C@@H]12
inactive: max response (HEK293) -37.4% | max response (KB-3-1) -11% | Potency (C33A) | Potency (CAOV3) | Potency (CASKI) | Potency (Es-2) | Potency (HeLa) | Potency (Hek293T [2]) | Potency (JEG-3)
